Among the data in PubChem BioAssay AID651793 (National Center for Advancing Translational Sciences (NCATS), 2012) are Potency values, retold here.

Results filed as inconclusive are left out. Entries that show only a call come without a potency. The source made the active and inactive calls. Calls follow the shape of the dose curve; as a rule, active = well fitted inhibition curve with a large enough effect; inconclusive = small, poorly fitted or top-dose-only effect; inactive = flat fitted curve, though single readings scatter.

The assay in a line: InCell qHTS Assay for Inhibitors of the mTORC1 Signaling Pathway in WT MEF Cells: Hit Validation. The source says: The mammalian target of rapamycin (mTOR) is an intracellular serine/threonine kinase Aberrant regulation of mTOR signaling plays a causative role in a number of human diseases, including cancer, benign tumors such as lymphangioleiomyomatosis (LAM) and Tuberous Sclerosis Complex (TSC), and metabolic diseases such as diabetes and obesity. This project aims to identify inhibitors of ribosomal protein S6 (rpS6) phosphorylation. The phosphorylation of rpS6 is a key event downstream of mTOR activation. The assay uses a phospho-specific antibody of phospho-rpS6 to detect inhibitors of mTOR activation. […]
For quantitative high throughput analysis of mTORC1 signaling, we developed a cell-based assay for immuno-fluorescence based detection of rpS6 phosphorylation on the Acumen Explorer that will be used a platform for the primary small molecule screen. […] The fluorescence emission from the Alexa-488 conjugated rpS6 phospho-235/236 antibody staining is selected using a […] band pass filter. Fluorescence emission from the PI stain is selected using a 575-640 nm band pass filter. The normalized phospho-S6 staining is calculated as the ratio of the integrated Alexa 488 intensity divided by the integrated PI intensity for the single concentration rapamycin control (7.5 nM) and DMSO columns. […]
(In general: Quantitative high-throughput screening tests each substance at several concentrations.)

For the compound `CCOc1ccc(NC(=O)c2cc3c(C)nn(-c4ccccc4)c3s2)cc1`, the Potency is 17.9 µM (active). The same measure for `Cn1cc(C2=C(c3cn(C4CCN(Cc5ccccn5)CC4)c4ccccc34)C(=O)NC2=O)c2ccccc21`: “inactive”.
